Results from PubChem BioAssay (EPA / NIEHS).
Values joined by “and” are separate entries in the source; they are usually repeats but may differ in a detail not shown here. Equal entries are not always repeated. Results filed as inconclusive are left out. A structure can be active in one record and inactive in another. Active and inactive are the calls of the source. Rule for the calls, unless noted: active = hit-call score of the fitted dose curve at least 0.9, where 1 is the maximum; inactive = score below 0.9.

Key:
[1] = read-out: Monocyte Chemoattractant Protein-1 (MCP1), CCL2 (gene 6347); assay: BSK_LPS_MCP1: BioMAP Diversity Plus: LPS Assay for Monocyte Chemoattractant Protein-1 (MCP1) Biomarker Activity (AID 2283081); conditions: primary human HUVEC with PBMC; actives raise or lower the signal;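 for AC50: secreted MCP-1 protein quantified by ELISA in culture supernatant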
How it was run: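 LPS-stimulated HUVEC/PBMC co-culture; chemical, 24 h; MCP-1 by ELISA; bidirectional fit vs DMSO; cytotoxicity via SRB (0.1% stain, 10% TCA fix, 560 nm) in parallel wells.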

[2] = BSK_LPS_PGE2: BioMAP Diversity Plus: LPS Assay for Prostaglandin E2 (PGE2) Biomarker Activity (AID 2283082); conditions: primary human HUVEC with PBMC; actives raise or lower the signal;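 for AC50: secreted prostaglandin E2 measured by ELISA in LPS-stimulated co-culture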
How it was run: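 PGE2 release measured by ELISA in an LPS-activated co-culture of human umbilical vein endothelial cells and peripheral blood mononuclear cells, read at 24 h post-dosing. DMSO served as baseline for bidirectional curve fitting.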

[3] = read-out: Macrophage colony-stimulating factor (MCSF), CSF1 (gene 1435); assay: BSK_LPS_MCSF: BioMAP Diversity Plus: LPS Assay for Macrophage colony-stimulating factor (MCSF) Biomarker Activity (AID 2283083); conditions: primary human HUVEC with PBMC; actives raise or lower the signal
How it was run: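 Compound is added to a human vascular primary co-culture of umbilical vein endothelium and blood mononuclear cells. After 24 h, M-CSF is quantified by ELISA. Signal changes are fitted in both directions against DMSO.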

[4] = read-out: Tissue Factor, F3 (gene 2152); assay: BSK_LPS_TissueFactor: BioMAP Diversity Plus: LPS Assay for Tissue Factor Biomarker Activity (AID 2283084); conditions: primary human HUVEC with PBMC; actives raise or lower the signal
How it was run: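 In this co-culture system of umbilical vein endothelium with PBMC, stimulated with LPS, cell-surface CD142 is detected by ELISA at 24 h. Endpoint values derive from bidirectional fitting, DMSO serving as baseline.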

[5] = read-out: Tumor necrosis factor (Homo sapiens) (UniProt P01375); assay: BSK_LPS_TNFa: BioMAP Diversity Plus: LPS Assay for Tumour Necrosis Factor alpha (TNFa) Biomarker Activity (AID 2283085); conditions: primary human HUVEC with PBMC; actives raise or lower the signal;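 for AC50: TNFa protein level quantified by ELISA in the co-culture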
How it was run: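 TNFa was quantified by ELISA in LPS-activated co-cultures of human endothelial cells and PBMC, 24 h post-dosing. Both increases and decreases versus DMSO were fitted.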

[6] = read-out: Vascular cell adhesion molecule 1 (VCAM1), VCAM1 (gene 7412); assay: BSK_LPS_VCAM1: BioMAP Diversity Plus: LPS Assay for Vascular cell adhesion molecule 1 (VCAM1) Biomarker Activity (AID 2283086); conditions: primary human HUVEC with PBMC; actives raise or lower the signal
How it was run: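 VCAM-1 quantified by ELISA in an LPS-activated co-culture of human endothelial cells and peripheral blood mononuclear cells, read 24 h post-treatment. Fitted in both directions versus DMSO; parallel SRB staining flags overt cytotoxicity.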

CD38, CD38 (gene 952) = assay: BSK_SAg_CD38: BioMAP Diversity Plus: SAg Assay for CD38 Biomarker Activity (AID 2283087); conditions: primary human HUVEC with PBMC; actives raise or lower the signal
How it was run: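 CD38 quantified by ELISA (fluorescence) in a superantigen-activated endothelial cell–PBMC co-culture at 24 h post-dose. Activity fitted in both directions relative to DMSO; parallel SRB and Alamar Blue cytotoxicity read-outs.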

CD40, CD40 (gene 958) = assay: BSK_SAg_CD40: BioMAP Diversity Plus: SAg Assay for CD40 Biomarker Activity (AID 2283088); conditions: primary human HUVEC with PBMC; actives raise or lower the signal
How it was run: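 Fluorescence ELISA read-out of CD40 from umbilical vein endothelium plus peripheral blood mononuclear cells, sampled 24 h after dosing. Values come from bidirectional curve fitting with DMSO as baseline.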

CD69, CD69 (gene 969) = assay: BSK_SAg_CD69: BioMAP Diversity Plus: SAg Assay for CD69 Biomarker Activity (AID 2283089); conditions: primary human HUVEC with PBMC; actives raise or lower the signal;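 for AC50: cell surface CD69 protein quantified by ELISA with fluorescence detection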
How it was run: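 Endothelial/PBMC co-culture; chemical added; 24 h incubation; CD69 ELISA with fluorescence detection; bidirectional fit vs DMSO.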

[7] = read-out: Monocyte Chemoattractant Protein-1 (MCP1), CCL2 (gene 6347); assay: BSK_SAg_MCP1: BioMAP Diversity Plus: SAg Assay for Monocyte Chemoattractant Protein-1 (MCP1) Biomarker Activity (AID 2283090); conditions: primary human HUVEC with PBMC; actives raise or lower the signal
How it was run: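 Values derive from bidirectional fitting of ELISA-measured MCP1 against DMSO controls. Readings were taken 24 h after dosing human vascular endothelial cells co-cultured with peripheral blood mononuclear cells under superantigen stimulation.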

[8] = read-out: E-selectin (Homo sapiens) (UniProt P16581); assay: BSK_SAg_Eselectin: BioMAP Diversity Plus: SAg Assay for Eselectin Biomarker Activity (AID 2283091); conditions: primary human HUVEC with PBMC; actives raise or lower the signal
How it was run: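 Primary human endothelial cells and peripheral blood mononuclear cells were co-cultured and exposed to chemical for 24 hours. E-selectin levels were then quantified by ELISA, with bidirectional curve fitting normalised to DMSO controls.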

[9] = read-out: Monokine induced gamma interferon (MIG), CXCL9 (gene 4283); assay: BSK_SAg_MIG: BioMAP Diversity Plus: SAg Assay for Monokine induced gamma interferon (MIG) Biomarker Activity (AID 2283092); conditions: primary human HUVEC with PBMC; actives raise or lower the signal
How it was run: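 Measures CXCL9 protein by ELISA in a human vascular primary-cell co-culture (umbilical vein endothelium with PBMC) 24 h after chemical addition. Activity is scored up or down from the DMSO control.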

[10] = BSK_SAg_PBMCCytotoxicity: PBMC Cytotoxicity Assessment in the BioMAP Diversity Plus: SAg Assay (AID 2283093); conditions: primary human HUVEC with PBMC;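 note: PBMC viability measured as Alamar Blue reduction fluorescence at 546/580 nm; fitted both ways against DMSO so a hit may be loss or gain of signal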;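 for AC50: PBMC superantigen activated with SEB plus TSST-1 one hour after compound addition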
How it was run: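 Alamar Blue reduction (6 h, ex/em 546/580 nm) read after 90 h culture of PBMC pre-dosed 1 h then stimulated with SEB plus TSST-1, 20 ng/mL each. Gain or loss of signal fitted relative to DMSO.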

[11] = read-out: Interleukin-8 (IL8), CXCL8 (gene 3576); assay: BSK_SAg_IL8: BioMAP Diversity Plus: SAg Assay for Interleukin-8 (IL8) Biomarker Activity (AID 2283094); conditions: primary human HUVEC with PBMC; actives raise or lower the signal
How it was run: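 ELISA readout of IL-8 from a superantigen-activated endothelial/PBMC primary human co-culture, taken 24 h post-dosing and fitted in both directions against DMSO; parallel SRB total-protein staining flags overt cytotoxicity.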

[12] = BSK_SAg_Proliferation: Cell Proliferation Assessment in the BioMAP Diversity Plus: SAg Assay (AID 2283095); conditions: primary human HUVEC with PBMC;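 note: relative cell number as total protein by SRB absorbance in sub-confluent culture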
How it was run: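 Relative cell number in the endothelial cell/PBMC co-culture was quantified at 96 h by SRB staining (0.1% SRB, 10% TCA fixation, read at 560 nm). Curves were fitted in both directions relative to DMSO baseline.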

[13] = BSK_SAg_SRB: Viability Assessment in the BioMAP Diversity Plus: SAg Assay (AID 2283096); conditions: primary human HUVEC with PBMC;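 note: cells read one day after compound addition; hits may be either gain or loss of signal compared with DMSO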
How it was run: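 SRB absorbance at 560 nm served as the viability read-out. Cells (HUVEC plus peripheral blood mononuclear cells) were TCA-fixed and stained 24 h post-dosing; activity fitted in both directions against DMSO controls.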

[14] = target: human CYP2A6, CYP2A6 (gene 1548) (UniProt P11509); assay: NVS_ADME_hCYP2A6: NovaScreen (NVS) CYP450-related Enzyme Activity (ADME) Assay for human CYP2A6 (AID 2283099; active = hit-call score of the fitted dose curve at least 0.9, where 1 is the maximum)
How it was run: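 Recombinant human CYP2A6 from insect cells was incubated with chemical for 0.5 h and activity read by fluorescence. Single-concentration duplicates at 10 uM preceded concentration-response testing to 20 uM, with activity referenced to acetonitrile.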

[15] = target: human CYP2B6, CYP2B6 (gene 1555) (UniProt P20813); assay: NVS_ADME_hCYP2B6: NovaScreen (NVS) CYP450-related Enzyme Activity (ADME) Assay for human CYP2B6 (AID 2283101; active = hit-call score of the fitted dose curve at least 0.9, where 1 is the maximum)
How it was run: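 Recombinant protein, specific fluorescent substrate, read at 1 h post-dosing. Primary: single 10 uM, duplicate; follow-up: concentration series. Activity = signal loss vs acetonitrile baseline, with positive and negative controls on every plate.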

Sequence of human CYP2B6, CYP2B6 (gene 1555) (P20813 whole entry, looked up): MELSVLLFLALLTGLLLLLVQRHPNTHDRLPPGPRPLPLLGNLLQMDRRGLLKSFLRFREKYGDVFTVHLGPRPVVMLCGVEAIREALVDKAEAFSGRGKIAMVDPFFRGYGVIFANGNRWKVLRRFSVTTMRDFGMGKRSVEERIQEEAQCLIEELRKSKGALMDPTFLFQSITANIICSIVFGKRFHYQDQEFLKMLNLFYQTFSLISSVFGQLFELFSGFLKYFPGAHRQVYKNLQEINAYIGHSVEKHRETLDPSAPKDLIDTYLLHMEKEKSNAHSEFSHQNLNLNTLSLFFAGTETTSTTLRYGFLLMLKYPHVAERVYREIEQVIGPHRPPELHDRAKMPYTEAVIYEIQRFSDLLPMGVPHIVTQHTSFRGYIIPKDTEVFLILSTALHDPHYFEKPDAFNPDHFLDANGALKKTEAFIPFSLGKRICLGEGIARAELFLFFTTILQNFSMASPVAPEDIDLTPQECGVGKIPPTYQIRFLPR
Sequence of E-selectin (Homo sapiens) (P16581 whole entry, looked up): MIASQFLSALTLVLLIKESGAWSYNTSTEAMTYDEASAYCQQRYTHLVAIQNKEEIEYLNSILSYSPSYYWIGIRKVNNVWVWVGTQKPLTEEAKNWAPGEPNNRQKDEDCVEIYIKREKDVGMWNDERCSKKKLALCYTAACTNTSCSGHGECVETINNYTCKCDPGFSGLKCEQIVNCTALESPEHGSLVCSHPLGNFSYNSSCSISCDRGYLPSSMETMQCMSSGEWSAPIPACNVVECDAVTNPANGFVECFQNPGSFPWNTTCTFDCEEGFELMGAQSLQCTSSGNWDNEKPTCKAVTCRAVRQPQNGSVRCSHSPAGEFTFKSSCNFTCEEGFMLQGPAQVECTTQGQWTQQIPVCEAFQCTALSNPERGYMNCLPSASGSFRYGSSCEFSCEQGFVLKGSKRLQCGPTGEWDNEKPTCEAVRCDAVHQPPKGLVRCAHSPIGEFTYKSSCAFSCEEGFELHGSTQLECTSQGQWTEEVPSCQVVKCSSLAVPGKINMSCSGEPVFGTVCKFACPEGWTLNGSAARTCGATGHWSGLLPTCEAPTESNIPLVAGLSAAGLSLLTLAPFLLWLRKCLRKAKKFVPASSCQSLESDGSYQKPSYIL
Sequence of Tumor necrosis factor (Homo sapiens) (P01375 whole entry, looked up): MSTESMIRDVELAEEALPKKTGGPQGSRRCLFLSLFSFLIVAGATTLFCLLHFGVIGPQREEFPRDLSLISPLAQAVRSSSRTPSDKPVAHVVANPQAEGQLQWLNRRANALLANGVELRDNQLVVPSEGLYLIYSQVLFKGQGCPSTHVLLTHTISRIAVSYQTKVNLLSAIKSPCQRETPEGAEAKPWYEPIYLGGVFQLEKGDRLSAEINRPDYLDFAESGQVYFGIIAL
Sequence of human CYP2A6, CYP2A6 (gene 1548) (P11509 whole entry, looked up): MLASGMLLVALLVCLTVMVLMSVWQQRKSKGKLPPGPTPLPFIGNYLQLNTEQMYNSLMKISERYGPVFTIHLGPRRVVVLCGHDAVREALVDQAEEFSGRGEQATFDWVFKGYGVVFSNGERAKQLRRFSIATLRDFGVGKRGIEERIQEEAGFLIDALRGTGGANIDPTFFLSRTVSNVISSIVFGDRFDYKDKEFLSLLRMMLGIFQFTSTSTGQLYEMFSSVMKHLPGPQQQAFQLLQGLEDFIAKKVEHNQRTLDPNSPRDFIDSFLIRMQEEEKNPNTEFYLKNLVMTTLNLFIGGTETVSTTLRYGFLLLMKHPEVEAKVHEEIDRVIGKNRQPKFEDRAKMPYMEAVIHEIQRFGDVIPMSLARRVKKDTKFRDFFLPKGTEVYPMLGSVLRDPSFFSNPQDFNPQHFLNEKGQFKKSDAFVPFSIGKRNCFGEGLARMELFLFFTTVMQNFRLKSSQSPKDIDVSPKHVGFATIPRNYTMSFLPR

Question: What does the source list for `C=CCC1=C(C)C(OC(=O)C2C(C=C(C)C)C2(C)C)CC1=O` (centres undefined)?
Answer: AC50 [1]: 35.7 µM (active) [middle of 4 runs]; AC50 [2]: 33.7 µM (active) and 5.54 µM (active); outcome [2]: inactive; AC50 [3]: 24.4 µM (active) [middle of 4 runs]; AC50 [4]: 33.8 µM (active) and 31.9 µM (active); outcome [4]: inactive; AC50 [5]: 34.3 µM (active) [middle of 4 runs]; AC50 [6]: 31 µM (active) [middle of 4 runs]; AC50 (CD38, CD38 (gene 952)): 30.5 µM (active) and 34.3 µM (active) and 31.6 µM (active); AC50 (CD40, CD40 (gene 958)): 31.7 µM (active) [middle of 4 runs]; AC50 (CD69, CD69 (gene 969)): 30.1 µM (active) [middle of 4 runs]; AC50 [7]: 34.9 µM (active) [middle of 4 runs]; AC50 [8]: 32.6 µM (active) [middle of 4 runs]; AC50 [9]: 39.6 µM (active) [middle of 4 runs]; AC50 [10]: 34 µM (active) [middle of 4 runs]; AC50 [11]: 28.9 µM (active) [middle of 4 runs]; AC50 [12]: 30.9 µM (active) [middle of 4 runs]; AC50 [13]: 32.1 µM (active) and 32.7 µM (active) and 36.2 µM (active); outcome [13]: inactive; outcome [14]: inactive; outcome [15]: inactive

Question: With `Oc1ccccc1-c1ccccc1` as the compound, how does the outcome [1] read?
Answer: inactive

Question: What about the AC50 [2] of the same compound?
Answer: 4.65 µM (active)

Question: And the outcome [3]?
Answer: inactive

Question: What about the outcome [4] of the same compound?
Answer: inactive

Question: What about the AC50 [5] of the same compound?
Answer: 14.8 µM (active)

Question: And the outcome [6]?
Answer: inactive

Question: And the outcome (CD38, CD38 (gene 952))?
Answer: inactive

Question: What about the outcome (CD40, CD40 (gene 958)) of the same compound?
Answer: inactive

Question: What about the outcome (CD69, CD69 (gene 969)) of the same compound?
Answer: inactive

Question: What about the outcome [7] of the same compound?
Answer: inactive

Question: What about the outcome [8] of the same compound?
Answer: inactive

Question: And the outcome [9]?
Answer: inactive

Question: And the outcome [10]?
Answer: inactive

Question: And the outcome [11]?
Answer: inactive

Question: What about the outcome [12] of the same compound?
Answer: inactive

Question: And the outcome [13]?
Answer: inactive

Question: For `CCCCNC(=O)n1c(NC(=O)OC)nc2ccccc21`, which outcome [1] is on record?
Answer: inactive

Question: What about the outcome [2] of the same compound?
Answer: inactive

Question: What about the outcome [3] of the same compound?
Answer: inactive

Question: And the outcome [4]?
Answer: inactive

Question: What about the outcome [5] of the same compound?
Answer: inactive

Question: And the AC50 [6]?
Answer: 22.6 µM (active)

Question: And the outcome (CD38, CD38 (gene 952))?
Answer: inactive

Question: What about the outcome (CD40, CD40 (gene 958)) of the same compound?
Answer: inactive

Question: And the outcome [7]?
Answer: inactive

Question: What about the outcome [8] of the same compound?
Answer: inactive

Question: What about the outcome [9] of the same compound?
Answer: inactive

Question: What about the outcome [10] of the same compound?
Answer: inactive

Question: And the outcome [11]?
Answer: inactive

Question: What about the AC50 [12] of the same compound?
Answer: 6.25 µM (active)

Question: What about the AC50 [13] of the same compound?
Answer: 12.3 µM (active)

Question: For `N#CC(CCc1ccc(Cl)cc1)(Cn1cncn1)c1ccccc1` (centres undefined), which outcome [1] is on record?
Answer: inactive

Question: And the AC50 [2]?
Answer: 3.75 µM (active)

Question: And the outcome [3]?
Answer: inactive

Question: And the outcome [4]?
Answer: inactive

Question: And the outcome [5]?
Answer: inactive

Question: And the outcome [6]?
Answer: inactive

Question: What about the outcome (CD38, CD38 (gene 952)) of the same compound?
Answer: inactive

Question: And the outcome (CD40, CD40 (gene 958))?
Answer: inactive

Question: What about the outcome (CD69, CD69 (gene 969)) of the same compound?
Answer: inactive

Question: And the outcome [7]?
Answer: inactive

Question: And the outcome [8]?
Answer: inactive

Question: What about the outcome [9] of the same compound?
Answer: inactive

Question: What about the outcome [10] of the same compound?
Answer: inactive

Question: And the outcome [11]?
Answer: inactive

Question: And the AC50 [12]?
Answer: 8.6 µM (active)

Question: What about the outcome [13] of the same compound?
Answer: inactive

Question: What about the AC50 [15] of the same compound?
Answer: 0.429 µM (active)

Question: Which results are given for `N#Cc1nn(-c2c(Cl)cc(C(F)(F)F)cc2Cl)c(N)c1S(=O)C(F)(F)F` (centres undefined)?
Answer: AC50 [1]: 32.4 µM (active); outcome [2]: inactive; AC50 [3]: 20 µM (active); outcome [4]: inactive; AC50 [5]: 5.27 µM (active); AC50 [6]: 31.2 µM (active); AC50 (CD38, CD38 (gene 952)): 29.7 µM (active); AC50 (CD40, CD40 (gene 958)): 28.1 µM (active); AC50 [7]: 30 µM (active); AC50 [8]: 29.8 µM (active); AC50 [9]: 35 µM (active); AC50 [10]: 5.04 µM (active); AC50 [11]: 27.8 µM (active); AC50 [12]: 15.6 µM (active); AC50 [13]: 34 µM (active)
